Measured values as given in PubChem BioAssay.
Where “and” joins values, the source holds several entries; their conditions need not be identical. Equal entries are not always repeated. Calls of active or inactive are those of the source.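 Rule for the calls, unless noted: active = thallium flux through the channel raised or lowered by more than 3 SD from vehicle-only wells, actives on both sides; inactive = the rest.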

Columns and labels:
[1] = Wnt pathway potentiators raising nuclear beta-catenin – imaging, WNT3A-conditioned medium, mouse C2C12, NPC library, primary screen (AID 1117326; in the data active = nuclear beta-catenin stimulation mostly above about 4.2%, no sharp cut-off; inactive = mostly below about 10%); conditions: stronger effect = higher value
[2] = stimulators of insulin release from INS-1E, primary screen, cell-based, 5 mM glucose, NPC library (AID 1117329;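 active = compound raises insulin release from rat beta cells at 5 mM glucose, no numeric limit stated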); conditions: rat INS-1E insulin secretion, at 10 µM, stronger effect = higher value
[3] = growth inhibition of GSK3B-pretreated HCT116 cells – cell-based, CellTiter-Glo, 0.2 to 20 µM (AID 1117336;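 active = compounds lowering colon cancer cell viability after pretreatment blocking the GSK3B kinase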); conditions: HCT116 viability after GSK3B inhibitor, at 20 µM, stronger effect = higher value
[4] = inhibition of endothelial tube formation, primary screen, imaging, VEGF stimulated, CD31 staining, tube area, NPC library (AID 1117340;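 active = compound that reduces growth-factor-driven endothelial tube area in a mixed cell culture, no cutoff stated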); conditions: VEGF-stimulated ADSC/ECFC co-culture, at 10 µM, stronger effect = higher value
[5] = GLP1 release stimulators, primary, NCI-H716, NPC library (AID 1117341;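 active = compound raises GLP1 secretion from the human gut endocrine cells, with no numeric limit stated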); conditions: NCI-H716 cells, at 10 µM, stronger effect = higher value
[6] = HCT116 colon cancer cell growth inhibition, primary screen, CellTiter-Glo luminescence, NPC library (AID 1117342;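 active = compounds that lower survival of HCT116 colon cancer cells in the luminescence readout, no numeric limit stated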); conditions: at 20 µM (top of the series)
[7] = reduced SW480 viability measured with CellTiter-Glo, NPC library, primary (AID 1117343;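 active = compounds that lower viability of the colon cancer cells in the luminescence readout, with no numeric limit stated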); conditions: CellTiter-Glo luminescence; at 20 µM (top of the series)
[8] = NPC library primary testing for decreased DLD-1 cell viability via CellTiter-Glo (AID 1117346;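 active = compounds that lower survival of DLD-1 colon cancer cells in the luminescence readout, no cutoff given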); conditions: DLD-1 viability, CellTiter-Glo luminescence; at 20 µM (top of the series)
[9] = molecular target: 6-phosphogluconate dehydrogenase, decarboxylating (Homo sapiens) (UniProt P52209); test: inhibition of human phosphogluconate dehydrogenase – biochemical, recombinant enzyme, NADPH absorbance, primary screen (AID 1159550;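 active = at least 20% inhibition of 6-phosphogluconate dehydrogenase activity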); conditions: recombinant 6PGD, NADPH absorbance 341 nm; at 10 µM; stronger effect = higher value
[10] = modulation of C. elegans fzo-1 (AID 1259413; call rule not given here;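 note: fzo-1 mutant C. elegans worms in liquid wells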); conditions: C. elegans fzo-1 modulator screen, mean read-out; stronger effect = higher value
[11] = EMT-state selective cytotoxicity in co-culture – imaging, PC-3E GFP, TEM4-18 mCherry, primary screen (AID 1345086;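 active = compounds killing one labelled cell type while sparing the other, by normalised counts and ratio limits, not self-fluorescent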;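 for all read-outs here: cells exposed to compound for 72 h before imaging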;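 for red/green cell ratio (normalised): normalised mesenchymal count divided by normalised epithelial count so high means epithelial killing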); conditions: PC-3E GFP / TEM4-18 mCherry co-culture, imaging cell counts, at 1 µM; for red/green cell ratio (normalised): actives lie on both sides, counts scaled to control wells, 1 = unselective
[12] = MELAS cybrid and Rieske KO viability enhancers – cell-based, MELAS cybrids, Rieske KO mouse fibroblasts, CellTiter-Glo, primary screen (AID 1508586;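 active = mean z-score across replicates of 1.96 or higher in either the MELAS or the Rieske mutant cell line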;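 note: z relative to plate mean and SD of compound and empty wells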); conditions: low glucose
[13] = molecular target: NAD(+) hydrolase SARM1 (Homo sapiens) (UniProt Q6SZW1); test: blocking NAD cleavage by SARM1 SAM-TIR – cell lysate, NAD-Glo luminescence (AID 1508614;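 active = compound whose remaining NAD level is above about 45 nM, limit read from the data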;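 note: higher remaining NAD means stronger inhibition of SARM1 NADase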); conditions: SAM-TIR HEK293T lysate NADase, at 1 µM, stronger effect = higher value
[14] = molecular target: Mitogen-activated protein kinase 7 (Homo sapiens) (UniProt Q13164); test: Gal4-ERK5 driven luciferase induction – cell-based, HTS, primary screen (AID 1508626;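 active = luciferase signal above three times the same-plate solvent-only control wells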;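 note: luciferase driven by Gal4-ERK5 fusion binding five Gal4 sites before minimal TATA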); conditions: HeLa Gal4-ERK5 transactivation, 18 h, at 5 µM, stronger effect = higher value
[15] = tested on: F380Y; test: BK channel mutant inhibitors and activators – cell-based, U2OS BacMam, thallium flux, beta subunits, selectivity assay, profiling panel (AID 1259406); conditions: U2OS BacMam BK variants, at 30 µM;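 note: initial slope of Thallos dye fluorescence rise after thallium is added; log ratio against the mean of 0.3% DMSO vehicle wells on the same plate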
[16] = tested on: F380Y/beta1; test: as above; conditions: U2OS BacMam BK variants, at 30 µM
[17] = tested on: F380Y/beta2Delta; test: as above; conditions: U2OS BacMam BK variants, at 30 µM
[18] = viability loss with induced miR-34 in A549 – imaging, A549 dox-inducible miR-34, nuclei and caspase counts, primary screen (AID 1347080;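 active = compounds whose cell count with miR-34 switched on is under 0.7 times the count with it off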); conditions: A549 miR-34 inducible, Hoechst nuclei count, 48 h
[19] = measured here: epithelial PC-3E GFP cell survival
[20] = measured here: mesenchymal TEM4-18 mCherry cell survival
[21] = MELAS cybrid survival, CellTiter-Glo 48 h, stronger effect = higher value
[22] = Rieske KO mouse fibroblast survival, CellTiter-Glo 72 h
[23] = stronger effect = lower value, cell number ratio, induced over uninduced
[24] = measured here: relative caspase fold change +Dox/-Dox
[25] = measured here: total cells with miR-34 induction, stronger effect = lower value
[26] = measured here: total cells without miR-34 induction

Chain of 6-phosphogluconate dehydrogenase, decarboxylating (Homo sapiens) (P52209 whole entry, looked up): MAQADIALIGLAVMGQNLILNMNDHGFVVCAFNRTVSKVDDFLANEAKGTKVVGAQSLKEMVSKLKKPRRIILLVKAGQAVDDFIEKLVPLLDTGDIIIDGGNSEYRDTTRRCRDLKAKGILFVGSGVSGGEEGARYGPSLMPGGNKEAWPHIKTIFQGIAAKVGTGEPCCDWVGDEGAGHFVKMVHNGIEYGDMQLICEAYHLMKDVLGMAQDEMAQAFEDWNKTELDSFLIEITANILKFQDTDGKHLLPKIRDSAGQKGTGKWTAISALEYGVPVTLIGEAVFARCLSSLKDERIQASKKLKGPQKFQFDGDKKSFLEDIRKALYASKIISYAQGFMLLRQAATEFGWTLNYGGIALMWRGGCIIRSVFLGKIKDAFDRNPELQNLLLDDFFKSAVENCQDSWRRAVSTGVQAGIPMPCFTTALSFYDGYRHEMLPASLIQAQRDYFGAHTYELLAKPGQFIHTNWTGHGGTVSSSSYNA
Chain of NAD(+) hydrolase SARM1 (Homo sapiens) (Q6SZW1 whole entry, looked up, the tested form may be a part): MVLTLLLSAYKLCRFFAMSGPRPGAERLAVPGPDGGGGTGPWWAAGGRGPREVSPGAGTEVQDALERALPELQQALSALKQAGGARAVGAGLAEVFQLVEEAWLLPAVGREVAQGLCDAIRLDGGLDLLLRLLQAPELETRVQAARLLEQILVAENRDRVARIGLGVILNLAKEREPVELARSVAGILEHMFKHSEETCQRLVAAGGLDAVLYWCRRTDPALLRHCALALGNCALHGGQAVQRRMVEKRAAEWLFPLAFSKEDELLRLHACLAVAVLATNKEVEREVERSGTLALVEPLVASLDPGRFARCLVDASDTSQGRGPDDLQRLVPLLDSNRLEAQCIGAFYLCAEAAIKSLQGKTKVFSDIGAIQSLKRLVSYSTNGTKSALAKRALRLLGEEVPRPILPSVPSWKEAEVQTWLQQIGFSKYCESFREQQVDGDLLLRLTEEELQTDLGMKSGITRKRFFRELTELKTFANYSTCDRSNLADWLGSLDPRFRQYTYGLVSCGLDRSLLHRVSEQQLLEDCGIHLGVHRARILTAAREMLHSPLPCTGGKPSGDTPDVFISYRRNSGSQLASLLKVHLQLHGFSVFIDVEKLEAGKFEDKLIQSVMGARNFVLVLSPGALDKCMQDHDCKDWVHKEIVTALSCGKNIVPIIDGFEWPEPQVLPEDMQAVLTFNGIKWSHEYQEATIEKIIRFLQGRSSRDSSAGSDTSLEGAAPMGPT
Chain of Mitogen-activated protein kinase 7 (Homo sapiens) (Q13164 whole entry, looked up, the tested form may be a part): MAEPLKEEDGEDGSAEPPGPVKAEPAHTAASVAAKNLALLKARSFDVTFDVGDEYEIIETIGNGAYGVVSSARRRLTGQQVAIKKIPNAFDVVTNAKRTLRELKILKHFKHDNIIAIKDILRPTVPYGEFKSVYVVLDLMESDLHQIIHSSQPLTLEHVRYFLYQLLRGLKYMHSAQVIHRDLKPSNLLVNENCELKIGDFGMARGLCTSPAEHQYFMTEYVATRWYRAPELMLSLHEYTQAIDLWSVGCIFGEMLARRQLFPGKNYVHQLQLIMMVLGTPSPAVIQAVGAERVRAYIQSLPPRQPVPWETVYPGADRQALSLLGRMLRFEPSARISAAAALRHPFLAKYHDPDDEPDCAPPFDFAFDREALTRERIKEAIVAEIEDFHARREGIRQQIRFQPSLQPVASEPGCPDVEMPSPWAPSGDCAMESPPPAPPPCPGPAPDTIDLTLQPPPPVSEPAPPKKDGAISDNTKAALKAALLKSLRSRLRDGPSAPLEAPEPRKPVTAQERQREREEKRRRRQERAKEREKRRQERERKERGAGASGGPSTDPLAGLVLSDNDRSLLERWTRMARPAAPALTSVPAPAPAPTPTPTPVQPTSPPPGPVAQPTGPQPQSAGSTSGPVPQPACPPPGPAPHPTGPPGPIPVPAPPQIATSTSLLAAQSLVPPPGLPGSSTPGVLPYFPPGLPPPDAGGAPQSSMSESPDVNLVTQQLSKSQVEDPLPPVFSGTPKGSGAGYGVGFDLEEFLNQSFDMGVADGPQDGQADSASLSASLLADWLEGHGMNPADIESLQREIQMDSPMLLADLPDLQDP

NC(=O)c1cnccn1
nuclear beta-catenin stimulation ([1]; at 10 µM): -0.1% (inactive) | nuclear beta-catenin stimulation ([1]; stimulation, at 2 µM): -0.7% | insulin secretion stimulation [2]: -1.9% (inactive) | viability decrease [3]: 0.65% (inactive) | tube area decrease [4]: 14.5% (inactive) | GLP1 secretion stimulation [5]: 3.1% (inactive) | inhibition of viability [6]: -20.7% (inactive) | viability decrease (inhibition) [7]: -1.8% (inactive) | viability decrease (inhibition) [8]: -1.9% (inactive) | inhibition [9]: -8.25% (inactive) | mean signal [10]: 263 (inactive) | red/green cell ratio (normalised) [11]: 1.13 (inactive) | normalised cell number [11, 19]: 0.91 | normalised cell number [11, 20]: 1.03 | z-score [12, 21]: -0.184 (inactive) and 0.644 (inactive) | z-score [12, 22]: -1 and -0.0443 | remaining NAD [13]: 10 nM (inactive) | luciferase signal [14]: 48 AU (inactive) | log fold change Tl+ flux [15]: -0.0194 (inactive) | log fold change Tl+ flux [16]: 0.0317 (inactive) | log fold change Tl+ flux [17]: -0.0799 (active)

OCCN1CCN(CCCN2c3ccccc3Sc3ccc(C(F)(F)F)cc32)CC1
nuclear beta-catenin stimulation ([1]; at 10 µM): 39.2% (inactive) | nuclear beta-catenin stimulation ([1]; stimulation, at 2 µM): 6.3% | insulin secretion stimulation [2]: 8.85% (inactive) | viability decrease [3]: 118% (active) | tube area decrease [4]: 98.9% (active) | GLP1 secretion stimulation [5]: 15.4% (inactive) | inhibition of viability [6]: 124% (active) | viability decrease (inhibition) [7]: 157% (active) | viability decrease (inhibition) [8]: 101% (active) | inhibition [9]: 10.2% (inactive) | mean signal [10]: 243 (inactive) | red/green cell ratio (normalised) [11]: 1.23 (inactive) | normalised cell number [11, 19]: 0.78 | normalised cell number [11, 20]: 0.95 | z-score [12, 21]: -1.28 (inactive) and 0.571 (inactive) | z-score [12, 22]: -0.139 and 0.376 | remaining NAD [13]: 10 nM (inactive) | luciferase signal [14]: 28 AU (inactive) | log fold change Tl+ flux [15]: 0.235 (active) | log fold change Tl+ flux [16]: 0.117 (active) | log fold change Tl+ flux [17]: 0.167 (active)

CO[C@@]1(NC(=O)Cc2cccs2)C(=O)N2C(C(=O)O)=C(COC(N)=O)CS[C@@H]21
nuclear beta-catenin stimulation ([1]; at 10 µM): -1.4% (inactive) | nuclear beta-catenin stimulation ([1]; stimulation, at 2 µM): -0.5% | insulin secretion stimulation [2]: 2.1% (inactive) | viability decrease [3]: -11.8% (inactive) | tube area decrease [4]: 26.2% (inactive) | GLP1 secretion stimulation [5]: -1.2% (inactive) | inhibition of viability [6]: 14.8% (inactive) | viability decrease (inhibition) [7]: 8.9% (inactive) | viability decrease (inhibition) [8]: -14.4% (inactive) | inhibition [9]: 8.52% (inactive) | mean signal [10]: 248 (inactive) | red/green cell ratio (normalised) [11]: 1.1 (inactive) | normalised cell number [11, 19]: 0.99 | normalised cell number [11, 20]: 1.09 | fold change [18, 23]: 1.01 (inactive) and 0.868 (inactive) and 0.891 (inactive) | fold change [18, 24]: 8.44 and 1.64 and 2.66 | cell count [18, 25]: 10400 and 9040 and 11300 | cell count [18, 26]: 10300 and 10400 and 12700 | z-score [12, 21]: 0.626 (inactive) | z-score [12, 22]: -0.518 | remaining NAD [13]: 10 nM (inactive) | luciferase signal [14]: 108 AU (inactive) | log fold change Tl+ flux [15]: 0.0585 (inactive) | log fold change Tl+ flux [16]: -0.00712 (inactive) | log fold change Tl+ flux [17]: -0.00432 (inactive)

OC(CCN1CCCC1)(c1ccccc1)C1CCCCC1 (stereo not drawn)
nuclear beta-catenin stimulation ([1]; at 10 µM): 4.7% (inactive) | nuclear beta-catenin stimulation ([1]; stimulation, at 2 µM): 4.9% | insulin secretion stimulation [2]: 6.4% (inactive) | viability decrease [3]: -95.6% (inactive) | tube area decrease [4]: -12.4% (inactive) | GLP1 secretion stimulation [5]: 3.4% (inactive) | inhibition of viability [6]: 17.1% (inactive) | viability decrease (inhibition) [7]: 22.1% (inactive) | viability decrease (inhibition) [8]: 10.7% (inactive) | inhibition [9]: -21.9% (inactive) | mean signal [10]: 232 (inactive) | red/green cell ratio (normalised) [11]: 1.05 (inactive) | normalised cell number [11, 19]: 0.98 | normalised cell number [11, 20]: 1.03 | fold change [18, 23]: 0.976 (inactive) and 0.849 (inactive) and 0.894 (inactive) | fold change [18, 24]: 1.12 and 3.13 and 3.87 | cell count [18, 25]: 10200 and 8600 and 10900 | cell count [18, 26]: 10400 and 10100 and 12200 | z-score [12, 21]: 0.381 (inactive) | z-score [12, 22]: 0.369 | remaining NAD [13]: 10 nM (inactive) | luciferase signal [14]: 44 AU (inactive) | log fold change Tl+ flux [15]: 0.0696 (inactive) | log fold change Tl+ flux [16]: 0.0373 (inactive) | log fold change Tl+ flux [17]: 0.106 (active)

Cc1ccc(C)c(OCCCC(C)(C)C(=O)O)c1
nuclear beta-catenin stimulation ([1]; at 10 µM): 1.3% (inactive) | nuclear beta-catenin stimulation ([1]; stimulation, at 2 µM): 1.2% | insulin secretion stimulation [2]: -1% (inactive) | viability decrease [3]: 4.95% (inactive) | tube area decrease [4]: -9.2% (inactive) | GLP1 secretion stimulation [5]: 2.4% (inactive) | inhibition of viability [6]: -1.9% (inactive) | viability decrease (inhibition) [7]: 20.7% (inactive) | viability decrease (inhibition) [8]: 0.75% (inactive) | inhibition [9]: -2.35% (inactive) | mean signal [10]: 239 (inactive) | red/green cell ratio (normalised) [11]: 1.25 (inactive) | normalised cell number [11, 19]: 0.82 | normalised cell number [11, 20]: 1.03 | z-score [12, 21]: -0.269 (inactive) and 0.233 (inactive) and 0.482 (inactive) | z-score [12, 22]: 0.636 and -0.228 and 0.576 | remaining NAD [13]: 10 nM (inactive) | luciferase signal [14]: 128 AU (inactive) | log fold change Tl+ flux [15]: 0.0531 (inactive) | log fold change Tl+ flux [16]: 0.07 (inactive) | log fold change Tl+ flux [17]: 0.0499 (inactive)

Cc1ncc([N+](=O)[O-])n1CC(C)O (stereo not drawn)
nuclear beta-catenin stimulation ([1]; at 10 µM): 3.5% (inactive) | nuclear beta-catenin stimulation ([1]; stimulation, at 2 µM): 1.6% | insulin secretion stimulation [2]: -0.9% (inactive) | viability decrease [3]: -3.45% (inactive) | tube area decrease [4]: -13.6% (inactive) | GLP1 secretion stimulation [5]: 4.1% (inactive) | inhibition of viability [6]: -0.3% (inactive) | viability decrease (inhibition) [7]: 5.3% (inactive) | viability decrease (inhibition) [8]: -0.75% (inactive) | inhibition [9]: -1.51% (inactive) | mean signal [10]: 281 (inactive) | red/green cell ratio (normalised) [11]: 0.83 (inactive) | normalised cell number [11, 19]: 1.13 | normalised cell number [11, 20]: 0.94 | fold change [18, 23]: 0.961 (inactive) and 0.91 (inactive) | fold change [18, 24]: 1.68 and 0.635 and 1.41 | cell count [18, 25]: 9430 and 9630 and 9650 | cell count [18, 26]: 9820 and 10000 and 10600 | z-score [12, 21]: -0.319 (inactive) and 0.295 (inactive) and -0.342 (inactive) | z-score [12, 22]: 0.828 and -0.245 and -0.0796 | remaining NAD [13]: 10 nM (inactive) | luciferase signal [14]: 40 AU (inactive) | log fold change Tl+ flux [15]: -0.058 (inactive) | log fold change Tl+ flux [16]: -0.0446 (inactive) | log fold change Tl+ flux [17]: -0.00369 (inactive)

COC1=CC(=O)C[C@@H](C)[C@]12Oc1c(Cl)c(OC)cc(OC)c1C2=O
nuclear beta-catenin stimulation ([1]; at 10 µM): 1.9% (inactive) | nuclear beta-catenin stimulation ([1]; stimulation, at 2 µM): 0.3% | insulin secretion stimulation [2]: 6.2% (inactive) | viability decrease [3]: 38.4% (inactive) | tube area decrease [4]: 24.2% (inactive) | GLP1 secretion stimulation [5]: 0.1% (inactive) | inhibition of viability [6]: 43.7% (inactive) | viability decrease (inhibition) [7]: 64.1% (active) | viability decrease (inhibition) [8]: 20% (inactive) | inhibition [9]: 1.41% (inactive) | mean signal [10]: 231 (inactive) | red/green cell ratio (normalised) [11]: 0.76 (inactive) | normalised cell number [11, 19]: 1.41 | normalised cell number [11, 20]: 1.07 | fold change [18, 23]: 1.07 (inactive) and 0.956 (inactive) and 0.943 (inactive) | fold change [18, 24]: 2.5 and 0.98 and 2.02 | cell count [18, 25]: 6100 and 6900 and 8710 | cell count [18, 26]: 5720 and 7210 and 9240 | z-score [12, 21]: 1.78 (inactive) | z-score [12, 22]: 0.726 | remaining NAD [13]: 10 nM (inactive) | luciferase signal [14]: 104 AU (inactive) | log fold change Tl+ flux [15]: 0.00739 (inactive) | log fold change Tl+ flux [16]: -0.046 (inactive) | log fold change Tl+ flux [17]: 0.0194 (inactive)
